The record followed here is PubChem BioAssay.

Structures are written as SMILES. Where “and” joins values, the source holds several entries; their conditions need not be identical. Equal values may be shown once. For part of these data: Entries with a potency or affinity are not part of this list. Calls of active or inactive are those of the source. Cut-off read from the data, not from the text of the source, unless noted: active = parasite load remaining mostly below about 12% (no sharp cut-off); inactive = mostly above about 10%.

The nature of experiment [1]: blockers of polyQ-driven CASP3 activation – cell-based (AID 1583). Particulars: polyglutamine-induced caspase-3 activation, cell assay; stronger effect = higher value;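 tested at 10 µM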.
Experiment [2] in a line: yeast 75Q aggregation reduction – 75Q-TubU reporter (AID 1593). Particulars: Yeast 75Q polyglutamine aggregation reporter.
Experiment [3] can be described thus: restoration of touch response, mutant HTT neurons – whole organism, C. elegans mechanosensory neurons, N-terminal huntingtin (AID 1599). Particulars: C. elegans polyQ-huntingtin mechanosensory neurons, stronger effect = higher value.
Experiment [4] can be described thus: blockers of cytochrome c efflux from mitochondria – biochemical, purified mitochondria (AID 1603).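 Note: mouse liver mitochondria challenged with calcium chloride; signal normalized to the plate average as 100%.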 As to conditions: stronger effect = lower value.
Experiment [5] in a line: polyglutamine aggregate formation blockers (AID 1604). Particulars: polyglutamine-induced protein aggregation inhibition assay; stronger effect = higher value; tested at 2.5 µM.
The nature of experiment [6]: glutamate transport activators, MN-1 cells, MN-1 cell line (AID 1612).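 Note: tested at 1 µM final; 0% = mean of DMSO vehicle wells on each plate; positive means more glutamate uptake than control and negative means less.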 As to conditions: MN-1 motor neuron cells, stronger effect = higher value.
The nature of experiment [7]: GFP-Q80 aggregate reduction, neuronal-like cells, cell-based, NGF-treated PC12, GFPQ80 (AID 1614).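 Note: lower means fewer inclusions and 0 means no inclusions at all.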 As to conditions: PC12 NGF-treated GFP-polyQ80 inclusion reduction.
Experiment [8] is described as follows: 75Q-TubH aggregate inhibition, S. cerevisiae, yeast (AID 1616). As to conditions: S. cerevisiae 75Q-TubH polyglutamine aggregation suppression; stronger effect = higher value.
Experiment [9] can be described thus: P. berghei load reduction in hepatocytes – cell-based, HepG2, luciferase luminescence, HepG2 viability, primary screen (AID 624349).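 Note: 100% = mean of DMSO negative control wells on the same plate.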 Particulars: P. berghei liver stage in HepG2, luciferase luminescence, concentration not given here; parasite load remaining: stronger effect = lower value; viability: measured here: HepG2 viability without parasites.
The nature of experiment [10]: EMT-state selective cytotoxicity in co-culture – imaging, PC-3E GFP, TEM4-18 mCherry, primary screen (AID 1345086;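 active = compounds killing one labelled cell type while sparing the other, by normalised counts and ratio limits, not self-fluorescent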;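 for all read-outs here: cells exposed to compound for 72 h before imaging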;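 for red/green cell ratio (normalised): normalised mesenchymal count divided by normalised epithelial count so high means epithelial killing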). As to conditions: PC-3E GFP / TEM4-18 mCherry co-culture, imaging cell counts, at 1 µM; for red/green cell ratio (normalised): actives lie on both sides, counts scaled to control wells, 1 = unselective.
Experiment [11] can be described thus: viability loss with induced miR-34 in A549 – imaging, A549 dox-inducible miR-34, nuclei and caspase counts, primary screen (AID 1347080;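 active = compounds whose cell count with miR-34 switched on is under 0.7 times the count with it off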). As to conditions: A549 miR-34 inducible, Hoechst nuclei count, 48 h.
The mark [12] stands for this setting: measured here: epithelial PC-3E GFP cell survival.
Setting [13] is: measured here: mesenchymal TEM4-18 mCherry cell survival.
[14] abbreviates: stronger effect = lower value, cell number ratio, induced over uninduced.
Where [15] appears, read: measured here: relative caspase fold change +Dox/-Dox.
Where [16] appears, read: measured here: total cells with miR-34 induction, stronger effect = lower value.
The mark [17] stands for this setting: measured here: total cells without miR-34 induction.

For the compound `CC(=O)O[C@]1(C(C)=O)CCC2C3C=C(Cl)C4=CC(=O)[C@@H]5C[C@@H]5[C@]4(C)C3CC[C@@]21C` (some centres not stated), the inhibition (commonly the change of the read-out against control, counted positive when it falls) in [1] is 22.9%. This compound also showed a score in experiment [2] of 0.66. Also, in experiment [3], the rescue above control is -6.61. The cytochrome c release ratio in [4] worked out at 1.14. The compound also returned an inhibition of aggregation in experiment [5] of 61%. The glutamate uptake change in experiment [6] is 14.6%. This compound registered an inclusion score in experiment [7] of 1. In addition, the aggregation suppression score in [8] came out at 0.413. Besides, the parasite load remaining in experiment [9] is 90.2% (inactive) and 39.4% (inactive). The viability – broadly, a read-out of living cells in per cent, often relative to untreated cells – in experiment [9] was 70.9% and 86.5%. Besides, the red/green cell ratio (normalised) in [10] is 0.81 (inactive). Further, the normalised cell number in [10] (setting [12]) came to 1.12; in [10] (setting [13]), 0.91. Further, the values for the fold change in experiment [11] (setting [14]) and in experiment [11] (setting [15]) were 0.907 (inactive) and 1.85, respectively. The cell count is 11200 in experiment [11] (setting [16]) and 12400 in [11] (setting [17]).

Regarding `C[C@]12CCC(=O)C=C1CCC1C2[C@@H](O)C[C@@]2(C)C1CC[C@]2(O)C(=O)CO` (some centres not stated), the inhibition in experiment [1] was found to be 5.24%. Also, the score in [2] was found to be 1.39. The same compound returned a rescue above control in experiment [3] of -4.34. For the same compound, the cytochrome c release ratio in experiment [4] worked out at 1.36. Also, the inhibition of aggregation in experiment [5] was 63.4%. The glutamate uptake change in experiment [6] came to 10.6%. Further, in [7], the inclusion score amounted to 2. Further, the aggregation suppression score in [8] was found to be 1.61. In experiment [9], the parasite load remaining is 94% (inactive). In [9], the viability came to 99.2%. In addition, in experiment [10], the red/green cell ratio (normalised) is 1.04 (inactive). For the same compound, the normalised cell number in experiment [10] (setting [12]) was 1.28; in experiment [10] (setting [13]), 1.34. The fold change is 0.949 (inactive) in experiment [11] (setting [14]) and 3.13 in experiment [11] (setting [15]). In addition, the cell count in experiment [11] (setting [16]) worked out at 7100; in experiment [11] (setting [17]), 7490.

Turning to `CO/N=C(/C(=O)NC1C(=O)N2C(C(=O)O)=C(COC(N)=O)CSC12)c1ccco1` (configuration not stated), the inhibition in [1] was determined as 8.13%. The score in experiment [2] turned out to be 1.48. In experiment [3], this compound yielded a rescue above control of -9.55. Moreover, the cytochrome c release ratio in [4] came out at 1.1. The same compound had an inhibition of aggregation in [5] of 28.8%. Also, the glutamate uptake change in [6] amounted to 14.5%. This compound yielded an inclusion score in experiment [7] of 2. The compound further registered an aggregation suppression score in experiment [8] of 1.29. Besides, the parasite load remaining in experiment [9] is 180% (inactive) and 36.7% (inactive). Besides, the viability in experiment [9] was 72.5% and 86.1%. Moreover, the red/green cell ratio (normalised) in [10] was 0.94 (inactive). Also, the normalised cell number worked out at 1.04 in [10] (setting [12]) and 0.97 in experiment [10] (setting [13]). For the same compound, the fold change is 0.899 (inactive) in [11] (setting [14]) and 3.3 in experiment [11] (setting [15]). Besides, the cell count in experiment [11] (setting [16]) was 11600; in experiment [11] (setting [17]) it was 12900.

On to `O=C1O[C@@H](CO)[C@H](O)[C@@H](O)[C@@H]1O`, for which the inhibition in experiment [1] is -15.4%. In addition, in experiment [2], the score was found to be 1.29. The rescue above control in experiment [3] amounted to 7.61. Moreover, the cytochrome c release ratio in experiment [4] is 0.98. Besides, the inhibition of aggregation in experiment [5] came to 50.7%. The glutamate uptake change in experiment [6] is -5.06%. The inclusion score in experiment [7] turned out to be 2. Moreover, the aggregation suppression score in experiment [8] was 1.09. Besides, the parasite load remaining in experiment [9] is 176% (inactive) and 30.6% (inactive). The viability in experiment [9] was 83.8% and 96.7%. Also, the red/green cell ratio (normalised) in experiment [10] is 1.05 (inactive). The normalised cell number worked out at 0.98 in experiment [10] (setting [12]) and 1.02 in experiment [10] (setting [13]). Besides, the fold change in [11] (setting [14]) was 0.946 (inactive); in experiment [11] (setting [15]), 2.61. Also, the cell count in experiment [11] (setting [16]) was determined as 12000; in experiment [11] (setting [17]) it was 12600.

On to `C=C1CC[C@H](O)C/C1=C/C=C1\CCC[C@]2(C)C([C@H](C)/C=C/[C@H](C)C(C)C)CC[C@@H]12` (some centres not stated), for which the inhibition in [1] worked out at 1.02%. The compound further gave a score in [2] of 0.91. In [3], this compound registered a rescue above control of 1.1. Moreover, the cytochrome c release ratio in experiment [4] is 1.43. The compound further gave an inhibition of aggregation in experiment [5] of 63.2%. In experiment [6], the glutamate uptake change was 0.71%. In experiment [7], this compound registered an inclusion score of 3. In experiment [8], the aggregation suppression score is 0.441. For the same compound, the parasite load remaining in experiment [9] was 81.3% (inactive) and 44.7% (inactive). Further, the viability in experiment [9] was 73.5% and 101%. The red/green cell ratio (normalised) in experiment [10] was 1.11 (inactive). Moreover, the values for the normalised cell number in experiment [10] (setting [12]) and in experiment [10] (setting [13]) were 1.28 and 1.42, respectively. Moreover, the fold change in [11] (setting [14]) was 0.922 (inactive); in experiment [11] (setting [15]) it was 2.88. Further, the cell count in [11] (setting [16]) was 11200; in experiment [11] (setting [17]), 12200.

In the case of `Cn1nnnc1SCC1=C(C(=O)O)N2C(=O)C(NC(=O)C(O)c3ccccc3)C2SC1` (configuration not stated), in [1], the inhibition amounted to 15.1%. This compound showed a score in [2] of 1.62. In experiment [3], this compound registered a rescue above control of -1.89. Further, in experiment [4], the cytochrome c release ratio stood at 1.02. For the same compound, in experiment [5], the inhibition of aggregation worked out at 39.4%. The glutamate uptake change in experiment [6] was determined as 14.2%. The compound further yielded an inclusion score in experiment [7] of 2. Moreover, the aggregation suppression score in [8] came to 1.25. Moreover, the parasite load remaining in experiment [9] is 39.2% (inactive). The viability in [9] was determined as 86%. Moreover, the red/green cell ratio (normalised) in [10] was 0.9 (inactive). Further, the normalised cell number was 1.03 in experiment [10] (setting [12]) and 0.93 in [10] (setting [13]). For the same compound, the fold change in [11] (setting [14]) is 0.886 (inactive); in experiment [11] (setting [15]), 4.15. The results for the cell count in experiment [11] (setting [16]) and in experiment [11] (setting [17]) were 11200 and 12600, respectively.
